Reference: PubChem BioAssay AID1256 (The Scripps Research Institute Molecular Screening Center, 2008)
This is one part of the list. Unmarked numbers belong to inactive results. Activity calls are given as the source filed them. No stated cut-off is given here; in the data, active means inhibition above about 20%; inactive means the rest.

molecular target: Neuropeptide Y receptor type 1 (Homo sapiens) (UniProt P25929); test: NPY-Y1 receptor antagonists, selectivity check, counter-screen for NPY-Y2 antagonist project, cell-based (AID 1256); conditions: cell-based NPY-Y1 antagonism counterscreen; at 3.6 µM; hits give high values;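 further: cells challenged with NPY then isoproterenol with cAMP sensed through a CNG channel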
Sequence (P25929 whole entry, looked up): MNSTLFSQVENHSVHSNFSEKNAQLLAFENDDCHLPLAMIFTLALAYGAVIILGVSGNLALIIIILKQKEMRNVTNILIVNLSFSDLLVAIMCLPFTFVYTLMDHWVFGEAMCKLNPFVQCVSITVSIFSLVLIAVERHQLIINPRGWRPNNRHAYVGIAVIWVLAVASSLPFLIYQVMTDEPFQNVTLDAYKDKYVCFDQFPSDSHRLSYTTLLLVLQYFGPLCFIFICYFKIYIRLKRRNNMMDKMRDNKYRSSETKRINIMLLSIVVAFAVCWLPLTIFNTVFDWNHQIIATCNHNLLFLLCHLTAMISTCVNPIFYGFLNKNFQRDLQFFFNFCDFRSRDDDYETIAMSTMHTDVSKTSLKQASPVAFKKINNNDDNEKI

SMILES | inhibition
N#Cc1ccc(C(c2nnnn2CCc2ccccc2)N2CCCCCC2)cc1 (stereo not drawn) | 7.96%
Cc1ccc(C2=NN(C)c3nc4ccccc4n3C2)cc1 | 8.4%
C=CCNCCCCOc1ccccc1 | -1.26%
CCOC(=O)C(C)Sc1nc2ccccc2c(=O)n1CC1CCCCC1 (stereo not drawn) | 7.75%
Cc1ccc(S(=O)(=O)N(Cc2ccc(Cl)cc2)c2ccccc2C(=O)NCc2cccnc2)cc1 | 28.4% (active)
COc1ccc(NC(=O)/C(Cl)=C(/Cl)S(=O)Cc2ccc(C)cc2)cn1 (stereo not drawn) | 42.1% (active)
c1ccc(-c2cc3c(NCC4COc5ccccc5O4)ncnc3s2)cc1 (stereo not drawn) | 19.3%
CN(C)Cc1ccc(F)cc1Sc1cc(Cl)ccc1Cl | 11.3%
COc1cccc(-c2ccc(C#N)c(SCC(=O)NCCc3ccc(Cl)cc3)n2)c1 | 9.97%
Cc1cc(C)nc(-n2ncc3c2CC(c2ccc(C(C)C)cc2)CC3=O)n1 (stereo not drawn) | 20.4% (active)
COc1ccc(/C=C/C(=O)NC(=S)NN2CCCCC2c2cccnc2)cc1 (stereo not drawn) | 29.1% (active)
O=C(CC(O)(C(F)(F)F)C(F)(F)F)Nc1ccc(Cl)c(Cl)c1 | 20.5% (active)
COc1ccc(-c2nc3ccccc3n2CCC(C)C)cc1OC | 8.19%
CC12CN(Cc3ccccc3)CC(C)(CN(Cc3ccccc3)C1)C2=NO | 13.2%
O=C1CC(c2cccc(Cl)c2)CC(O)=C1C=Nc1ccccc1 (stereo not drawn) | 17.3%
Cc1ccccc1N1CCN(CCCOc2ccc3c(C)cc(=O)oc3c2)CC1 | 19.3%
N#Cc1ccc(N2Cc3ccccc3/C2=N/C(=O)Nc2ccc(Cl)cc2)cc1 | 100% (active)
O=S(=O)(Cc1cc(Sc2ccccc2)nc(-c2ccccc2)n1)c1ccccc1 | 11.8%
